Experimental findings from PubChem BioAssay are described below.

Active and inactive are the calls of the source.

Experiment [1] relates to Plasmodium falciparum Sir2 (PF13_0152, Sir2A). Kind of experiment: Plasmodium falciparum Sir2A binding compounds – biochemical, small-molecule microarray, 635 nm fluorescence, primary screen (AID 1098).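 Further: score merges spot fluorescence intensity with its signal-to-noise ratio.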 To be noted: fluorescence 635 nm, higher = more signal.
The nature of experiment [2]: probe aDKK1 binding to arrayed compounds – biochemical, biotinylated probe, 635/667 nm fluorescence, primary screen (AID 1099).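 Further: score merges 667nm spot fluorescence with signal to noise across triplicate slides.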 To be noted: small-molecule microarray, higher = more signal.
Experiment [3] can be described thus: probe aCHRDL2 binding to arrayed compounds – biochemical, biotinylated probe, 635/667 nm fluorescence, primary screen (AID 1100). To be noted: small-molecule microarray, higher = more signal.
The nature of experiment [4]: change in splice reporter luminescence, either direction, cell-based, HEK293, spliceosome inhibition project, primary screen (AID 1101).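 Further: HEK293 cells carrying a splicing-competent luciferase reporter gene; test concentration not given here.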 To be noted: HEK293 splicing luciferase reporter, 24 h, higher = more signal, called active from +8 up or from −8 down. (In a reporter assay the amount or activity of a reporter protein is the signal.)
The target in experiment [5] is Fibroblast growth factor 10 (Homo sapiens) (UniProt O15520). In words: compounds binding fibroblast growth factor 10 – biochemical, small-molecule microarray, 635 nm fluorescence, primary screen (AID 1102). To be noted: FGF10 binding, fluorescence 635 nm, higher = more signal.
Experiment [6] deals with glycogen synthase kinase-3 (GSK3A per assay name; protocol says GSK3B). In words: compounds binding glycogen synthase kinase-3 – biochemical, small-molecule microarray, 635 nm fluorescence, GSK3A, primary screen (AID 1103). Further: the record names both GSK3A and GSK3B. To be noted: fluorescence 635 nm, higher = more signal.
Experiment [7] deals with Epidermal growth factor receptor (Homo sapiens) (UniProt P00533). Kind of experiment: compounds binding epidermal growth factor receptor – biochemical, small-molecule microarray, 635 nm fluorescence, primary screen (AID 1104).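 Further: score merges 667 nm emission intensity with spot signal to noise over triplicate slides.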 To be noted: EGFR binding, higher = more signal.
In experiment [8] the target is Follistatin-related protein 3 (Homo sapiens) (UniProt O95633). Kind of experiment: compounds binding follistatin-related protein 3 – biochemical, small-molecule microarray, 635 nm fluorescence, primary screen (AID 1105).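 Further: score merges emission near 667 nm and signal to noise per printed spot across three slides.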 To be noted: FSTL3 binding, higher = more signal.
Experiment [9] has as its target Dickkopf-related protein 1 (Homo sapiens) (UniProt O94907). In words: small molecules binding DKK1 protein – biochemical, small-molecule microarray, 635 nm fluorescence scan, primary screen (AID 1106).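 Further: score merges emission near 667 nm with signal to noise over three replicate slides.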 To be noted: higher = more signal.
Experiment [10] has as its system Inhibin beta A chain (activin A). Kind of experiment: small molecules binding activin A – biochemical, small-molecule microarray, 635 nm fluorescence scan, primary screen (AID 1107).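 Further: mouse activin A protein probed at 4.33 µg/mL on printed slides; score merges bound-protein fluorescence near 667 nm with spot signal-to-noise.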 To be noted: INHBA, higher = more signal.
Experiment [11] relates to Human papillomavirus type 1a protein E7 (residues 44-93). In words: small molecules binding HPV E7 44-93 – biochemical, small-molecule microarray, residues 44-93, 635 nm fluorescence, primary screen (AID 1108).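 Further: E7 fragment applied at 1 µg/mL in TBST for 1 h at 4 C; score combines spot fluorescence with its signal to noise ratio.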 To be noted: fluorescence 635 nm, higher = more signal.
Experiment [12] is described as follows: hepatitis C replication reporter changes, two-sided – Huh7 cells, luciferase reporter, HCV replication inhibitor project, primary screen (AID 1109).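 Further: huh7 hepatoma cells harbouring a luciferase neomycin HCV replicon reporter; luciferase luminescence as measure of HCV replicon replication; test concentration not given here.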 To be noted: Huh7 HCV replicon luciferase reporter, 48 h; higher = more signal.
Experiment [13] addresses Left-right determination factor 2 (Homo sapiens) (UniProt O00292). In words: small molecules binding LEFTY2 protein – biochemical, small-molecule microarray, 635 nm fluorescence scan, primary screen (AID 1110). To be noted: higher = more signal.
The target in experiment [14] is Calmodulin-1 (Homo sapiens) (UniProt P0DP23). Kind of experiment: small molecules binding calmodulin-1 with EGTA – biochemical, small-molecule microarray, Cy5-labelled CALM1, profiling panel (AID 1111).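 Further: labelled calmodulin applied in Tris saline Tween buffer holding calcium plus EGTA and DTT.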 To be noted: Cy5-CALM1 binding fluorescence, higher = more signal.
For experiment [15] the target is unchanged. In words: small molecules binding Ca-loaded calmodulin-1 – biochemical, small-molecule microarray, Cy5-labelled CALM1, plus calcium, artefact control for SMM control-protein annotation, profiling panel (AID 1112).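 Further: score merges spot fluorescence with signal to noise from triplicate slides.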 To be noted: Cy5-CALM1 binding fluorescence, higher = more signal.
Experiment [16] in a line: probe aWnt5a binding to arrayed compounds – biochemical, biotinylated probe, 635/667 nm fluorescence, primary screen (AID 1113).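 Further: score merges 667 nm fluorescence intensity with signal-to-noise per printed feature.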 To be noted: small-molecule microarray, higher = more signal.
A short description of experiment [17]: probe aShh binding to arrayed compounds – biochemical, biotinylated probe, 635/667 nm fluorescence, primary screen (AID 1114).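 Further: probe is biotin-labelled aShh protein from a stem cell growth factor screen; measures binding of labelled protein to compounds printed on the slide; score merges feature fluorescence at 667 nm with signal-to-noise.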 To be noted: small-molecule microarray, higher = more signal.
Experiment [18] in a line: probe aNog binding to arrayed compounds – biochemical, biotinylated probe, 635/667 nm fluorescence, primary screen (AID 1115).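 Further: probe is biotinylated aNog protein used at 0.15 µg/mL for 1 h at 4 C; z-score combines 667 nm fluorescence of each spot with its signal to noise.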 To be noted: small-molecule microarray, higher = more signal.
The target in experiment [19] is Torsin-1A-interacting protein 1 (Homo sapiens) (UniProt Q5JTV8). In words: compound microarray binding of lysate hLAP1 – cell lysate, small-molecule microarray, COS7 lysate, 635/667 nm fluorescence, primary screen (AID 1116). To be noted: 635 nm fluorescence, higher = more signal.
Experiment [20] addresses Alpha-bungarotoxin (Bungarus multicinctus) (UniProt P60615). In words: compounds binding labelled alpha-BTX control protein – biochemical, small-molecule microarray, Alexa647 label, 635/667 nm fluorescence, artefact control for SMM control protein annotation, profiling panel (AID 1117). To be noted: alpha-BTX-A647 binding fluorescence, higher = more signal.

Sequence of Follistatin-related protein 3 (Homo sapiens) (O95633 whole entry, looked up): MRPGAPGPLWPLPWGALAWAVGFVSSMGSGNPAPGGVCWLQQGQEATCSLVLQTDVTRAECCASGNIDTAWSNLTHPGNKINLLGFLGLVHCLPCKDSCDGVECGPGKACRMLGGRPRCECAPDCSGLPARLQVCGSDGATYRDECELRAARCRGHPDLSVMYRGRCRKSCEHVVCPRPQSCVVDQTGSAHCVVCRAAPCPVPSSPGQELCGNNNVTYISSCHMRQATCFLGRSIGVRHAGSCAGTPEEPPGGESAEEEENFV
Sequence of Alpha-bungarotoxin (Bungarus multicinctus) (P60615 whole entry, looked up): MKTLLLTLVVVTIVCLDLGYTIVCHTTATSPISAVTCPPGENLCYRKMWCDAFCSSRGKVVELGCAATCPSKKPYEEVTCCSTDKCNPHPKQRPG
Sequence of Epidermal growth factor receptor (Homo sapiens) (P00533 whole entry, looked up): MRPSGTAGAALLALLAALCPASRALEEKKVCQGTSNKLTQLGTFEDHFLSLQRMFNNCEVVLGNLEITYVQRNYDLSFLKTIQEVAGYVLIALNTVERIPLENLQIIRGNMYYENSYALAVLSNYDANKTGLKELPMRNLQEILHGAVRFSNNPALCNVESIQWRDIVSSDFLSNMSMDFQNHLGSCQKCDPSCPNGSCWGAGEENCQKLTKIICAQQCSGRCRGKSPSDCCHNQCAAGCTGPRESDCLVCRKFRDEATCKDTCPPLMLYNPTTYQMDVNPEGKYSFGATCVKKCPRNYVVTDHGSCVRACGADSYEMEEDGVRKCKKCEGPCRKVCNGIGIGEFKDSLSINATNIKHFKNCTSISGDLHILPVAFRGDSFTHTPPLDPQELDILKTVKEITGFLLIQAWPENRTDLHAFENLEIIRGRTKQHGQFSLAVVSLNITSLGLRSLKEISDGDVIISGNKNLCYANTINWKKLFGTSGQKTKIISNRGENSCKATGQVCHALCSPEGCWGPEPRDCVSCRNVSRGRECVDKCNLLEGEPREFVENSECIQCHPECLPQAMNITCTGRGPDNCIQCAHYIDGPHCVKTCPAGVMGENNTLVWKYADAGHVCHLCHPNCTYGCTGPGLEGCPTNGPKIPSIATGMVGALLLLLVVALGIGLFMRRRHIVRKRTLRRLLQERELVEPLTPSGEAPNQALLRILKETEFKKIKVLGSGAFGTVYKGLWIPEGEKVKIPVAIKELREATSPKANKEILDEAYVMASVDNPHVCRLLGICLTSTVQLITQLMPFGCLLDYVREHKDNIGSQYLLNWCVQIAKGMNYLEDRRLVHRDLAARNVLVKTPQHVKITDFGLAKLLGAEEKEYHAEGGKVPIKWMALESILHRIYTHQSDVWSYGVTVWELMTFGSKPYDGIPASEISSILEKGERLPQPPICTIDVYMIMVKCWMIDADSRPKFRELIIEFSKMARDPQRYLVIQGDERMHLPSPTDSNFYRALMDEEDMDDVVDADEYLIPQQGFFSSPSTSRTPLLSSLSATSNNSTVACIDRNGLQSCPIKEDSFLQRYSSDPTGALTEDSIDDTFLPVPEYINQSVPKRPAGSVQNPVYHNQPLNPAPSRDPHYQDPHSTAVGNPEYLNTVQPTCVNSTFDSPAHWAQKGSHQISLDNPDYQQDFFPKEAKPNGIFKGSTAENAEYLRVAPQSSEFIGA
Sequence of Fibroblast growth factor 10 (Homo sapiens) (O15520 whole entry, looked up): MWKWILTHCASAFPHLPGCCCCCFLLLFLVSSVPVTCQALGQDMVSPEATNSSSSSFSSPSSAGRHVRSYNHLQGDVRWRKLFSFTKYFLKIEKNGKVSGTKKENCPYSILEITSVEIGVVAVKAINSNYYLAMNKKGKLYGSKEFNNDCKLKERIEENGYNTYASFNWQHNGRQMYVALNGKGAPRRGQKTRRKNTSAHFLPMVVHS
Sequence of Dickkopf-related protein 1 (Homo sapiens) (O94907 whole entry, looked up): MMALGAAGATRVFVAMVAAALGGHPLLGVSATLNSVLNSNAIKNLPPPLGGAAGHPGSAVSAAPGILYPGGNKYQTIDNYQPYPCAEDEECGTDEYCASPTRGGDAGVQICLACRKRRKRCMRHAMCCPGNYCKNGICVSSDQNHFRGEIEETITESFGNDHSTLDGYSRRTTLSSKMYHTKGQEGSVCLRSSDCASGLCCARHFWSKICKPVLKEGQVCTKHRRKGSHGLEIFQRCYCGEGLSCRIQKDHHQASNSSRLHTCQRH
Sequence of Left-right determination factor 2 (Homo sapiens) (O00292 whole entry, looked up): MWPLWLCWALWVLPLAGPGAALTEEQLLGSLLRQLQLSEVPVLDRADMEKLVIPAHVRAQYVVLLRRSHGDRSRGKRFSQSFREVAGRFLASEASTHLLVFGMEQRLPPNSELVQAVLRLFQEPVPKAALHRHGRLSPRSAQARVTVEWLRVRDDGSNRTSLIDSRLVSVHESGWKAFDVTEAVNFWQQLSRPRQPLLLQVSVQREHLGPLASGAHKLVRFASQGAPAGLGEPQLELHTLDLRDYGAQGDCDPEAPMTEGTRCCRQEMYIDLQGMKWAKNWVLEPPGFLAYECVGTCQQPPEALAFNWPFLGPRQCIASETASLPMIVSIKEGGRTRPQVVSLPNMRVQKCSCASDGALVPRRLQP
Sequence of Torsin-1A-interacting protein 1 (Homo sapiens) (Q5JTV8 whole entry, looked up): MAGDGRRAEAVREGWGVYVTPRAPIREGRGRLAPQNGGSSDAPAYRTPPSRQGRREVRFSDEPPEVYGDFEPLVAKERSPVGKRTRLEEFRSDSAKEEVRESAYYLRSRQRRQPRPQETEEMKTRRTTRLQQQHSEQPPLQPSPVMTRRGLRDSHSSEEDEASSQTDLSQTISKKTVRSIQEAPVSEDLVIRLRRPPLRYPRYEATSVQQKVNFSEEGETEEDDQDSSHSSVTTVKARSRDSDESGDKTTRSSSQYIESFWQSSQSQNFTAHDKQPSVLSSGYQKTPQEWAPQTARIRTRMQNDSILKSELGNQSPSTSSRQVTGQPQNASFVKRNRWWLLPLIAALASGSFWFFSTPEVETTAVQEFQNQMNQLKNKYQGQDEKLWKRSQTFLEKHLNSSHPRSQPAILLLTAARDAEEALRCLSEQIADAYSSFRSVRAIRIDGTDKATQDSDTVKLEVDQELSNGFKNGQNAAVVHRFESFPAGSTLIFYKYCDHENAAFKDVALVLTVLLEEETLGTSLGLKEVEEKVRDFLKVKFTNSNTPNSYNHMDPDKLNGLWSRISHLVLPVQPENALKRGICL

On to `O=C1C2C=CC(C(O)c3cccc4ccccc34)N(n3cnnc3)C2C(=O)N1Cc1ccccc1` (stereo not given), for which the composite z-score in experiment [1] is 0.161; in [2], 1.72; in [3], 0.8; in experiment [5], 0.975; in experiment [6], -0.181; in [7], 0.402. For the same compound, the composite z-score in [8] is 0.529; in [9], -0.13; in [10] it was 0.668; in experiment [11], 0.0125; in experiment [13], 0.102; in experiment [14], 0.197. Also, the composite z-score in experiment [15] was -0.151; in [16], 1.06; in [17], -0.309; in [18] it was 2.2; in experiment [19] it was 0.67; in experiment [20], 0.274. Also, the values for the z-score in [4] and in experiment [12] were 0.228 (inactive) and -1.16, respectively.
With `COc1ccc(C(O)C2C=CC3C(=O)N(c4ccccc4)C(=O)C3N2Nc2ccccc2)c2ccccc12` (stereo not given), the composite z-score in [1] is 1; in experiment [2] it was 0.927; in experiment [3], 0.947; in experiment [5] it was -0.0394; in experiment [6] it was 0.0564; in [7], -0.413. Besides, the composite z-score was 0.165 in experiment [8]; -0.611 in experiment [9]; 1.19 in experiment [10]; -0.34 in experiment [11]; -0.608 in [13]; 1.25 in experiment [14]. For the same compound, the composite z-score in experiment [15] was 0.851; in [16], -0.0792; in [17], -0.218; in experiment [18], 0.941; in experiment [19] it was 0.814; in experiment [20], 0.93. The z-score is 0.66 (inactive) in [4] and -1.91 in experiment [12].
Regarding `COCCOC(=O)N1C(=O)[C@@]2(c3cc(C#Cc4ccc(OC)cc4)ccc31)[C@H](C(N)=O)[C@H]1C(=O)O[C@H](c3ccccc3)[C@H](c3ccccc3)N1[C@@H]2c1ccc(O)cc1`, the composite z-score is 0.356 in experiment [1]; -0.76 in [2]; -0.318 in experiment [3]; -1.67 in experiment [5]; -1.53 in experiment [6]; -1.67 in [7]. In addition, the composite z-score in experiment [8] is -1.95; in experiment [9], -2.42; in experiment [10] it was -0.115; in [11] it was -0.426; in experiment [13] it was -1.58; in [14] it was -0.844. For the same compound, the composite z-score in experiment [15] was 0.247; in experiment [16], 0.0243; in experiment [17], -0.487; in [18], 0.909; in experiment [19] it was 0.127; in experiment [20], -1.05. The z-score in experiment [4] was -0.298 (inactive); in experiment [12] it was -1.01.
`C=CCOC(=O)[C@@H]1[C@H]2C(=O)O[C@H](c3ccccc3)[C@H](c3ccccc3)N2[C@H](c2ccc(OCCOC(=O)[C@H]3C[C@H]4C(=O)N[C@@H](CC(C)C)C(=O)N4[C@H]3c3cccc(OCCO)c3)cc2)[C@@]12C(=O)Nc1ccc(I)cc12`: the composite z-score in experiment [1] is 1.41; in [2], 0.169; in experiment [3], -0.135; in [5], 1.23; in experiment [6] it was 1.32; in experiment [7] it was 0.694. For the same compound, the composite z-score turned out to be 1.25 in experiment [8]; 0.836 in experiment [9]; 0.255 in [10]; 1.44 in experiment [11]; 0.697 in experiment [13]; 0.896 in experiment [14]. The composite z-score in experiment [15] is 0.163; in experiment [16], -0.0721; in [17], 0.337; in [18], 0.0852; in [19], 0.921; in experiment [20], 2.52. Moreover, the z-score in experiment [4] is -0.835 (inactive); in experiment [12] it was -1.34.
On to `C=CCC(OC(C)=O)[C@@H]1[C@@H](N(Cc2cc3ccccc3o2)C(=O)c2ccc(C)cc2)c2cc(OCCCO)ccc2N1C(=O)c1ccc(-c2ccccc2)cc1` (stereo not given in full), for which the composite z-score in experiment [1] was -0.433; in experiment [2] it was -0.228; in [3], 0.118; in [5] it was 0.161; in [6] it was -0.291; in [7], 0.0009. In addition, the composite z-score in experiment [8] is 0.363; in [9], 0.111; in [10], 1.32; in experiment [11] it was 0.182; in experiment [13], 0.36; in experiment [14] it was -0.259. Further, the composite z-score in experiment [15] is 0.544; in experiment [16], -0.0529; in experiment [17] it was 0.0141; in experiment [18] it was -0.374; in experiment [19] it was 0.285; in [20], 0.169. Moreover, the z-score in [4] was -3.23 (inactive); in [12], -1.67.
